Results published in the supplement of paper PMC10849652.
The full data set covers some 8,800 targets. This sample favours those with a hit. About 0.5% of all pairs of compound and target were hits. Values without a mark were called inactive.

What was measured:
Assay in all cases: log2 fold change, soluble protein after heating vs DMSO (PISA); higher = thermal stabilisation; K562 lysate, 10 uM; active = over 0.2 and 3.5 SD of the protein, either way, in both replicates (recomputed)
ibrutinib = compound: C=CC(=O)N1CCC[C@@H](n2nc(-c3ccc(Oc4ccccc4)cc3)c3c(N)ncnc32)C1 [ibrutinib]
Summary of the method: (§1)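 Values give the log-two fold change in thermal stability against solvent controls, from duplicates. Crude K562 extract at 1 mg/mL protein, made by dounce homogenisation in PBS pH 7.4 with 1 mM MgCl2, was treated with 10 μM compound for 30 min. After 3 min heating across 48°C-58°C, aliquots were pooled, adjusted to 0.5% NP-40 at 4°C and centrifuged at 21,000xg for 90 min. The supernatant was measured by TMTpro 16plex LC-MS/MS with channel sums equalised.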

[1] = compound: CC(=O)c1cnc2ccc(-c3cc(Cl)c(O)c(Cl)c3)nc2c1N[C@H]1CC[C@H](CN(C)C)CC1
Summary of the method: as §1

ralimetinib = compound: CC(C)(C)Cn1c(N)nc2ccc(-c3[nH]c(C(C)(C)C)nc3-c3ccc(F)cc3)nc21 [ralimetinib]
Summary of the method: as §1

[2] = compound: CC(C)(O)CC(=O)NCCn1ccc2ncnc(Nc3ccc(Oc4cccc(C(F)(F)F)c4)c(Cl)c3)c21
Summary of the method: as §1

[3] = compound: CC(C)C1=C2N=C(C=C(N2N=C1)NCC3=CC=CC=C3)NCCCCCCN
Summary of the method: as §1

[4] = compound: CC1=C(C(CC(=O)N1)C2=CC=C(C=C2)C(F)(F)F)C(=O)NC3=C(C=C4C(=C3)C=NN4)F
Summary of the method: as §1

[5] = compound: CC1=C(C2=C(C=C1)C(=O)C3=CC=CC=C3N2CCCN)C
Summary of the method: as §1

[6] = compound: CC1=C(C=C(C=C1)NC(=O)C2=CC(=CC=C2)C(C)(C)C#N)NC3=CC4=C(C=C3)N=CN(C4=O)C
Summary of the method: as §1

[7] = compound: CC1=C(C=C(C=C1)NC(=O)C2=CC(=CC=C2)N(C)C)NC(=O)C3=CC=C(C=C3)O
Summary of the method: as §1

[8] = compound: CC1=CC=C(C=C1)SC2=C3C=C(SC3=CN=C2)C(=O)N
Summary of the method: as §1

vemurafenib = compound: CCCS(=O)(=O)Nc1ccc(F)c(C(=O)c2c[nH]c3ncc(-c4ccc(Cl)cc4)cc23)c1F [vemurafenib]
Summary of the method: as §1

[9] = compound: CCCS(=O)(=O)Nc1ccc(F)c(C(=O)c2c[nH]c3ncc(Cl)cc23)c1F
Summary of the method: as §1

barasertib = compound: CCN(CCCOc1ccc2c(Nc3cc(CC(=O)Nc4cccc(F)c4)[nH]n3)ncnc2c1)CCOP(=O)(O)O [barasertib]
Summary of the method: as §1

[10] = compound: CC[C@@H]1C(=O)N(C)c2cnc(Nc3ccc(C(=O)NC4CCN(C)CC4)cc3OC)nc2N1C1CCCC1
Summary of the method: as §1

volasertib = compound: CC[C@@H]1C(=O)N(C)c2cnc(Nc3ccc(C(=O)N[C@H]4CC[C@H](N5CCN(CC6CC6)CC5)CC4)cc3OC)nc2N1C(C)C [volasertib]
Summary of the method: as §1

[11] = compound: CCn1c(C(=O)N(C2CC2)C2CC2)cc2c3c(ncn3C)c(Nc3cc(C)n(C)n3)nc21
Summary of the method: as §1

[12] = compound: CCn1cc(-c2ccnc3[nH]c(-c4cccc(CN(C)C)c4)cc23)c(-c2ccc(NC(=O)N(C)C)cc2)n1
Summary of the method: as §1

[13] = compound: CN1CCC(CNc2ccc3ncc(-c4cccc(OC(F)(F)F)c4)n3n2)CC1
Summary of the method: as §1

saracatinib = compound: CN1CCN(CCOc2cc(OC3CCOCC3)c3c(Nc4c(Cl)ccc5c4OCO5)ncnc3c2)CC1 [saracatinib]
Summary of the method: as §1

sotrastaurin = compound: CN1CCN(c2nc(C3=C(c4c[nH]c5ccccc45)C(=O)NC3=O)c3ccccc3n2)CC1 [sotrastaurin]
Summary of the method: as §1

UniProt P11441, sequence (P11441 whole entry, looked up): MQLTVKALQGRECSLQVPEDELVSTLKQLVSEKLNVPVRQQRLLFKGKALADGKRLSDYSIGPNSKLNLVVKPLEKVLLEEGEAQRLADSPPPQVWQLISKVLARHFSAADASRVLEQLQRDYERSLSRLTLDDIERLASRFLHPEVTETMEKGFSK
UniProt Q9UPN9, sequence (Q9UPN9 whole entry, looked up): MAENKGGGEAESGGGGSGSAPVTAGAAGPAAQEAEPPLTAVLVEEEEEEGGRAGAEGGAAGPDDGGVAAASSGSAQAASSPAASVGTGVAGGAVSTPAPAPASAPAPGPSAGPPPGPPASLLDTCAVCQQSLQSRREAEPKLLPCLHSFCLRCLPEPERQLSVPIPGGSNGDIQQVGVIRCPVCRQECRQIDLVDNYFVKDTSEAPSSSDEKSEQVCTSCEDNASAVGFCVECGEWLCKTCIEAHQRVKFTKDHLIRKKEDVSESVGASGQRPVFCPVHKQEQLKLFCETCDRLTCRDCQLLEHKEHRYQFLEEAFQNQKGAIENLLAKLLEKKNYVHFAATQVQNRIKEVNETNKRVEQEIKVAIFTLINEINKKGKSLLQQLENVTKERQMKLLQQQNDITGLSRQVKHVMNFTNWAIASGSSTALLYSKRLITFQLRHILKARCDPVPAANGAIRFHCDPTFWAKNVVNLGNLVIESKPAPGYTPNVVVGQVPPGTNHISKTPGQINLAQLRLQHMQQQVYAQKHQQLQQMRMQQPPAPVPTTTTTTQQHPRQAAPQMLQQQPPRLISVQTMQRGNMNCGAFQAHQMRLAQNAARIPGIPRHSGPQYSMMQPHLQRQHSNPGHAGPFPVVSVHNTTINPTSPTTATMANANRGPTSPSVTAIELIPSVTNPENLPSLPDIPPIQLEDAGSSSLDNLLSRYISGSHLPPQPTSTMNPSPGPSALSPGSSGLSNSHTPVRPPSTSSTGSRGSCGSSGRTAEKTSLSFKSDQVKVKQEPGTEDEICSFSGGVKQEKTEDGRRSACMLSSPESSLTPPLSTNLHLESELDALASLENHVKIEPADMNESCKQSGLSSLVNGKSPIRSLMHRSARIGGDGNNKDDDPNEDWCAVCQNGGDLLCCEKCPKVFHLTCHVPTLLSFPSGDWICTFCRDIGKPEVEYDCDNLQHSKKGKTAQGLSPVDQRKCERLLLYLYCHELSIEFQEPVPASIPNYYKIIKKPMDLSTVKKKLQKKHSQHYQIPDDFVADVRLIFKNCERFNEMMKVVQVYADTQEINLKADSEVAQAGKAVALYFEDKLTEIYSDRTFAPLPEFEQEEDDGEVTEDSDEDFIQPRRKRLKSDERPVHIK
UniProt Q15813, sequence (Q15813 whole entry, looked up): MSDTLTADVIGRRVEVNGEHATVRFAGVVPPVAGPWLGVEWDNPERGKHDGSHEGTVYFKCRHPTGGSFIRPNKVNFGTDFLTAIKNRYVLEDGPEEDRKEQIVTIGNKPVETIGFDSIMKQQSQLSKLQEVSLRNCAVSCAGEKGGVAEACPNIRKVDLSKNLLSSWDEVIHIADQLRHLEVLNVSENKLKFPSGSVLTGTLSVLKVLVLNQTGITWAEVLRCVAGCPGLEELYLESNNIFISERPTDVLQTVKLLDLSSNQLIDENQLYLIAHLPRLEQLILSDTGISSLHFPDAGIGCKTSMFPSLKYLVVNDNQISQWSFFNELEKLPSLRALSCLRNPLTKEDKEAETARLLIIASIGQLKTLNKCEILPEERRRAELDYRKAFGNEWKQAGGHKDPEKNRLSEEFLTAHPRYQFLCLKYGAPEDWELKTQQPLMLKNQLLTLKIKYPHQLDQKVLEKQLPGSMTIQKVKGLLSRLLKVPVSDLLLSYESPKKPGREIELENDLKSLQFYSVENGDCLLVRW
UniProt P48553, sequence (P48553 whole entry, looked up): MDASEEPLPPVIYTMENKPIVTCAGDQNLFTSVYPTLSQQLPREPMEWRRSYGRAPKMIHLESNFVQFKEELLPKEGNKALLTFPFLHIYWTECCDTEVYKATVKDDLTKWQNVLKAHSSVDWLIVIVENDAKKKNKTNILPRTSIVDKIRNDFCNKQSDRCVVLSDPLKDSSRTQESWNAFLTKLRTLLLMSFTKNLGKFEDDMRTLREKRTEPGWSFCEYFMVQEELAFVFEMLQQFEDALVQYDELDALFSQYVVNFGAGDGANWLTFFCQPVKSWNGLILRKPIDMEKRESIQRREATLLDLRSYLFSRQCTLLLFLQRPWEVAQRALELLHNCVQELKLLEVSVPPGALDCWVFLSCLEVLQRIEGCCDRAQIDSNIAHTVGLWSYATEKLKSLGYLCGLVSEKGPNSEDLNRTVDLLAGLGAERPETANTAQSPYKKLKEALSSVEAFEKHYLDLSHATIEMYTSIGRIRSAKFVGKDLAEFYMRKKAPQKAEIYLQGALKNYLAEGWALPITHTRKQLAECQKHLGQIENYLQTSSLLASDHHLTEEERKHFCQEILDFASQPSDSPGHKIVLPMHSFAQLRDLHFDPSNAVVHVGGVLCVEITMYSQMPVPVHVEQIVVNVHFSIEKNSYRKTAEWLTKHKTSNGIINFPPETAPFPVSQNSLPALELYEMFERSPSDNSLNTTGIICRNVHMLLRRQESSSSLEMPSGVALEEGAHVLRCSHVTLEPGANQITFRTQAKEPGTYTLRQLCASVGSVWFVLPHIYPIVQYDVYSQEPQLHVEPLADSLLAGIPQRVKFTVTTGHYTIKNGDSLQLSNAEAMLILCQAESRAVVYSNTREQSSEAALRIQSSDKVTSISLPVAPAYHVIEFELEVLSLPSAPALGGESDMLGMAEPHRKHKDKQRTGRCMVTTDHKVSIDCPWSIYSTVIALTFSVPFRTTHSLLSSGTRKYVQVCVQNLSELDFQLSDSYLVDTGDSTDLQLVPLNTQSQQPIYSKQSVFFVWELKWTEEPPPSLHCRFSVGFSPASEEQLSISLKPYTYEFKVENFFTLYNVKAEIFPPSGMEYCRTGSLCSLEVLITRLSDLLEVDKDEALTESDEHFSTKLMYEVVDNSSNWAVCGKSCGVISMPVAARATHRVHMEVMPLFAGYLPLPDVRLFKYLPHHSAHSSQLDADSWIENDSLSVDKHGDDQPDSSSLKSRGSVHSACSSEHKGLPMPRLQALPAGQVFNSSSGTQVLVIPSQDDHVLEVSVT
UniProt P04818, sequence (P04818 whole entry, looked up): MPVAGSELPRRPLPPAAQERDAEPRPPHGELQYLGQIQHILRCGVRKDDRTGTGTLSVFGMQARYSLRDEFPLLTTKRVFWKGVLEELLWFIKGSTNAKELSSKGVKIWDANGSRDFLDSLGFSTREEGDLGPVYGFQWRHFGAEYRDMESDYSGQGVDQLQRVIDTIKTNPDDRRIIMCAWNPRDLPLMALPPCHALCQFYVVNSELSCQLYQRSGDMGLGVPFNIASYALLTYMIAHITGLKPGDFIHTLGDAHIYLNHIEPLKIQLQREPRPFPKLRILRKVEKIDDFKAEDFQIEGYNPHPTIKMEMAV
UniProt P17480, sequence (P17480 whole entry, looked up): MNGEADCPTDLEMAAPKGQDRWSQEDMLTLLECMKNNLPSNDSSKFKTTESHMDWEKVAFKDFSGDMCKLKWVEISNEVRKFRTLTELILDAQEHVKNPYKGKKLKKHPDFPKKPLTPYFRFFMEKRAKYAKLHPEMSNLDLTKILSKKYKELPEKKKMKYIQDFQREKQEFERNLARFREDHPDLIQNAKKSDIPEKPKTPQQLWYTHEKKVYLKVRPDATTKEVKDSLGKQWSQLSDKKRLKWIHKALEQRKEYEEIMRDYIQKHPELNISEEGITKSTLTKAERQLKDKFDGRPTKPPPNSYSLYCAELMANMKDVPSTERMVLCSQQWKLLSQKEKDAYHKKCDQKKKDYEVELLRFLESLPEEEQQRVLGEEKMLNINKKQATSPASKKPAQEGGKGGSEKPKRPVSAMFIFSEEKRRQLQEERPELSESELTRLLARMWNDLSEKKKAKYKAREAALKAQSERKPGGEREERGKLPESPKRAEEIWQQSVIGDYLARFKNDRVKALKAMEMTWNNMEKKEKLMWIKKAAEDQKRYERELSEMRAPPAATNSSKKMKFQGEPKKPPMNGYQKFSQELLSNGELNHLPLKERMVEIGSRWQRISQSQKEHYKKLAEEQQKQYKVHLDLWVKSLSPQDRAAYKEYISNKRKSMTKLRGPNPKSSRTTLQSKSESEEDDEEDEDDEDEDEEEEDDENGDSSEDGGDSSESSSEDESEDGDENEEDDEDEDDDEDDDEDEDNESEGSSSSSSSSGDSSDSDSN
UniProt Q96CW5, sequence (Q96CW5 whole entry, looked up): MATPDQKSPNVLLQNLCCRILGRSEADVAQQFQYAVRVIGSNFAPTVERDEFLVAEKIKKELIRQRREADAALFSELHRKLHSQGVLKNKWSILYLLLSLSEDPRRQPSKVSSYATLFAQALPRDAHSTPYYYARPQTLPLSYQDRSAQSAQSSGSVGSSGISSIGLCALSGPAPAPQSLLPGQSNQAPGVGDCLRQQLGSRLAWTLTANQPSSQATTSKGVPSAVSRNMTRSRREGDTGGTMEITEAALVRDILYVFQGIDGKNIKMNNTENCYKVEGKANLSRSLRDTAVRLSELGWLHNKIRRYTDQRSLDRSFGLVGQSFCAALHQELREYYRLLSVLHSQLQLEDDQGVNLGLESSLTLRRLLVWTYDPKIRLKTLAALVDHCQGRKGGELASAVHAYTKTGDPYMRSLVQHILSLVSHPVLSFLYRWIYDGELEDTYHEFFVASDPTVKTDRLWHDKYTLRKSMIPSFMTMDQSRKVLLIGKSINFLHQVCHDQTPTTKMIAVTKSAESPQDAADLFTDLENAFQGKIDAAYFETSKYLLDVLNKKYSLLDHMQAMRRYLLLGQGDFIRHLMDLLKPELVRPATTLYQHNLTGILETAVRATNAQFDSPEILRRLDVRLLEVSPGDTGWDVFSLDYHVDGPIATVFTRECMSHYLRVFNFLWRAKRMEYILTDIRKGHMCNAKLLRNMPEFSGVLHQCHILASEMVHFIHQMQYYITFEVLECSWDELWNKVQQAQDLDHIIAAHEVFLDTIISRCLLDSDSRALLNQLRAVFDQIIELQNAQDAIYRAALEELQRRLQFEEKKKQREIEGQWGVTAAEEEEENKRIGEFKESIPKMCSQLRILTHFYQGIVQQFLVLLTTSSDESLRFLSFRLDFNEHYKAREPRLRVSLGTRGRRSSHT

Target	log2 fold change (ibrutinib)	log2 fold change [1]	log2 fold change (ralimetinib)	log2 fold change [2]	log2 fold change [3]	log2 fold change [4]	log2 fold change [5]	log2 fold change [6]	log2 fold change [7]	log2 fold change [8]	log2 fold change (vemurafenib)	log2 fold change [9]	log2 fold change (barasertib)	log2 fold change [10]	log2 fold change (volasertib)	log2 fold change [11]	log2 fold change [12]	log2 fold change [13]	log2 fold change (saracatinib)	log2 fold change (sotrastaurin)
TNIK isoform 4 (UniProt Q9UKE5)	0.008	0.374 (active)	-0.024	-0.005	0.046	-0.013	-0.019	0.186	-0.012	-0.068	0.002	-0.015	-0.034	0.025	0	0.011	0.071	0.099	0.071	0.056
TRMT2A (UniProt Q8IZ69)	0.002	0.005	0.026	-0.005	0.001	0.012	-0.007	-0.03	0.035	0.008	-0.028	0.004	0.016	-0.019	-0.045	0.005	-0.016	0.009	-0.007	0.002
TGFBRAP1 (UniProt Q8WUH2)	0.002	0.022	0.011	0.025	-0.014	0.007	0.015	-0.005	0.009	-0.012	-0.031	0.02	0.031	-0.069	-0.062	0.049	0	-0.075	0.005	-0.001
TRIM33 isoform 2 (UniProt Q9UPN9)	0.04	0.006	0.024	0.022	-0.026	0.01	0	-0.014	0.019	0.005	-0.018	-0.003	0.009	-0.008	-0.039	0.023	-0.132	0.05	0.027	0.043
UBTF (UniProt P17480)	0.026	0.025	0.017	-0.002	0.016	0.046	-0.075	-0.022	0.044	-0.002	-0.024	0.002	0.011	-0.291 (active)	-0.011	0.002	0.038	-0.067	0.042	0.023
TTMP isoform 3 (UniProt Q5BVD1)	0.09	0	-0.034	-0.22	-0.038	-0.091	-0.02	0.296	-0.004	-0.099	0.227	0.029	-0.025	0.122	0.031	-0.182	-0.88 (active)	0.316	0.012	-0.029
TRAPPC12 (UniProt Q8WVT3)	0.001	-0.011	0.064	0.02	-0.014	-0.022	-0.003	0.008	-0.001	0.009	0.039	-0.001	-0.007	0.047	-0.083	-0.03	-0.027	-0.009	0.028	-0.003
TBCE (UniProt Q15813)	-0.027	0.004	0.037	0.01	-0.004	0.003	0.004	-0.007	0.025	-0.016	0.04	0.015	0.024	-0.065	-0.082	0.048	-0.044	-0.023	0.013	0.001
TYMS (UniProt P04818)	-0.041	-0.017	0.014	0.029	0.01	0.001	0.043	-0.005	-0.001	-0.022	-0.009	0.006	0.022	-0.053	-0.041	-0.004	-0.035	-0.064	0	0.008
TMPO (UniProt P42166)	-0.025	-0.018	-0.087	-0.004	0.018	0.011	0	0.024	0.047	-0.026	0.027	-0.004	0.04	-0.041	-0.025	0.033	0.026	0.003	-0.017	-0.161
UBL4A (UniProt P11441)	0.056	0.055	0	0.049	0.009	-0.023	-0.02	-0.044	-0.002	0.025	-0.032	-0.001	0.089	-0.081	-0.02	0.121	0.33 (active)	-0.094	0.028	0
TBK1 (UniProt Q9UHD2)	-0.02	0.159	-0.007	-0.035	0.047	0.015	-0.016	-0.034	0.032	-0.013	0.008	0.002	-0.03	-0.058	-0.064	-0.021	0.216	0.079	-0.029	-0.045
TRAPPC10 (UniProt P48553)	-0.006	-0.004	0.025	-0.03	0.027	0.002	-0.029	0.019	0.02	-0.004	0.022	0.009	0.027	-0.063	-0.052	0.022	-0.061	0.071	0.016	-0.039
UBA1 (UniProt P22314)	-0.002	0.003	0.053	0	0.027	-0.018	0.006	0	0.015	0.02	0.018	0.005	0.023	-0.063	-0.036	-0.006	-0.027	0.004	-0.02	0.008
TUBGCP3 (UniProt Q96CW5)	-0.007	0.018	0.03	0.045	-0.039	0.003	-0.037	0.004	0.106	0.028	-0.013	0.026	-0.078	0.001	-0.039	0.028	-0.016	0.015	0.002	0.01
TDRKH (UniProt Q9Y2W6)	-0.028	-0.023	0.033	-0.027	-0.02	0.003	-0.008	-0.006	-0.005	-0.035	0.07	0.055	0.031	-0.195	-0.052	-0.003	-0.095	0.058	-0.004	-0.039
